Test results: PubChem BioAssay (Tox21)
“And” between values parts separate entries of the source, which are not always exact repeats. Equal entries are not always repeated. Records with an inconclusive call do not appear. Entries that show only a call come without a potency. Where a structure was tested more than once in an assay, its records may differ in their call. The source made the active and inactive calls. Unless noted, calls follow the shape of the dose curve; as a rule, active = well fitted curve in the direction sought with a large enough effect in the repeat runs; inconclusive = weak or mixed curves; inactive = no such curve, though single readings can be large; an effect the other way counts as inactive or inconclusive.

Columns and labels:
[1] = qHTS assay to identify small molecule agonists of the peroxisome proliferator-activated receptor delta (PPARd) signaling pathway - cell viability counter screen (AID 743211); also: nearly all actives have a fitted effect of over 55% in size
Summary of the method: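 Luminescent ATP viability assay (CellTiter-Glo, 30 min RT) in UAS-bla HEK293H cells carrying the PPAR delta reporter construct, 3000 cells/well, after a 17 h compound treatment at 37 C.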

[2] = biological target: Peroxisome proliferator-activated receptor delta (Homo sapiens) (UniProt Q03181); assay: qHTS assay to identify small molecule agonists of the peroxisome proliferator-activated receptor delta (PPARd) signaling pathway (AID 743212; calls by dose curve)
Summary of the method: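 Tox21 library screened in GeneBLAzer PPARd UAS-bla HEK293H cells. After compound treatment at 37 C, a FRET-based beta-lactamase substrate was applied for 2 h and fluorescence recorded.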

[3] = qHTS assay to identify small molecule antagonists of the peroxisome proliferator-activated receptor delta (PPARd) signaling pathway - cell viability counter screen (AID 743213); also: nearly all actives have a fitted effect of over 50% in size
Summary of the method: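 Luminescence from CellTiter-Glo, added after the bla read and incubated 30 min at room temperature, gives viability of HEK293H PPARd-bla cells exposed to compounds for 17 h at 37 C with 300 nM L165041.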

[4] = biological target: Peroxisome proliferator-activated receptor delta (Homo sapiens) (UniProt Q03181); assay: qHTS assay to identify small molecule antagonists of the peroxisome proliferator-activated receptor delta (PPARd) signaling pathway (AID 743215; active = well fitted inhibition curve with a large enough effect in the signal ratio in the repeat runs, not every such curve was filed as active; the % refers to the signal ratio;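 also: cells stimulated with agonist L165041 at 300 nM final during compound exposure; series mostly up to about 62 µM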)
Summary of the method: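 Screen format: qHTS, antagonist mode. HEK293H PPARd-bla cells received compound and 300 nM L165041 (final), 17 h, 37 C. Beta-lactamase detected via FRET substrate fluorescence, 2 h, room temperature.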

[5] = biological target: Bile acid receptor (Homo sapiens) (UniProt Q96RI1); assay: qHTS assay to identify small molecule antagonists of the farnesoid-X-receptor (FXR) signaling pathway (AID 743217; active = well fitted inhibition curve with a large enough effect in the signal ratio in the repeat runs, not every such curve was filed as active; the % refers to the signal ratio)
Summary of the method: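 Quantitative HTS, beta-lactamase reporter format: FXR-UAS-bla HEK 293T cells co-treated 16 h at 37 °C with compounds and 50 uM final chenodeoxycholic acid, then read by B/G FRET fluorescence.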

[6] = qHTS assay to identify small molecule agonists of the farnesoid-X-receptor (FXR) signaling pathway - cell viability counter screen (AID 743218); also: nearly all actives have a fitted effect of over 45% in size; also: potency is read from the fitted curve at half-maximal effect
Summary of the method: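 Same-well cytotoxicity check on FXR-UAS-bla HEK 293T cells: 5 h attachment, 16 h compound at 37 C, CellTiter-Glo luminescence read at room temperature after 30 min.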

[7] = biological target: Bile acid receptor (Homo sapiens) (UniProt Q96RI1); assay: qHTS assay to identify small molecule agonists of the farnesoid-X-receptor (FXR) signaling pathway (AID 743220; active = well fitted activation curve with a large enough effect in the signal ratio in the repeat runs, not every such curve was filed as active; the % refers to the signal ratio)
Summary of the method: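 FXR-UAS-bla HEK 293T cells carrying a UAS-driven beta-lactamase reporter were plated for 5 h at 37C/5% CO2, then exposed to DMSO-dissolved Tox21 10K compounds for 16 h at 37C. A LiveBLAzer B/G FRET substrate was loaded for 2 h at room temperature before fluorescence reading.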

[8] = qHTS assay to identify small molecule antagonists of the farnesoid-X-receptor (FXR) signaling pathway - cell viability counter screen (AID 743221; active = well fitted cell-killing curve with a large enough effect in the repeat runs, not every such curve was filed as active; also: nearly all actives have a fitted effect of over 50% in size; also: potency is read from the fitted curve at half-maximal effect)
Summary of the method: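 In GeneBLAzer FXR-UAS-bla HEK 293T cells stimulated with 50 uM chenodeoxycholic acid (final), compounds acted for 16 h at 37 C. Viability was assessed afterwards by CellTiter-Glo luminescence.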

[9] = biological target: Vitamin D3 receptor (Homo sapiens) (UniProt P11473); assay: qHTS assay to identify small molecule agonists of the vitamin D receptor (VDR) signaling pathway (AID 743222; calls by dose curve)
Summary of the method: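 Using LiveBLAzer B/G FRET detection, agonism was scored in VDR-bla cells exposed overnight (16 h, 37C) to DMSO-dissolved compounds; substrate incubation was 2 h at room temperature.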

[10] = biological target: Vitamin D3 receptor (Homo sapiens) (UniProt P11473); assay: qHTS assay to identify small molecule antagonists of the vitamin D receptor (VDR) signaling pathway (AID 743223; active = well fitted inhibition curve with a large enough effect in the signal ratio in the repeat runs, not every such curve was filed as active; the % refers to the signal ratio)
Summary of the method: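 Agonist 1alpha,25-dihydroxyvitamin D3 (3 nM in well) was added with each compound to VDR-bla cells preincubated 4 h. Cells stood 16 h at 37C, then FRET substrate 2 h at room temperature; fluorescence intensity recorded.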

[11] = qHTS assay to identify small molecule agonists of the vitamin D receptor (VDR) signaling pathway - cell viability counter screen (AID 743224); also: nearly all actives have a fitted effect of over 50% in size; also: potency is read from the fitted curve at half-maximal effect
Summary of the method: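 Counter screen for cytotoxicity: VDR-bla cells at 2,000 cells/well, 16 h compound exposure, then CellTiter-Glo luminescence after the beta-lactamase measurement.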

[12] = qHTS assay to identify small molecule antagonists of the vitamin D receptor (VDR) signaling pathway - cell viability counter screen (AID 743225); also: nearly all actives have a fitted effect of over 50% in size
Summary of the method: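 Luminescent cell viability (CellTiter-Glo) in VDR-bla HEK 293T cells after 16 h compound exposure at 37C in the presence of 3 nM final 1-alpha,25-dihydroxy vitamin D3.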

[13] = qHTS assay to identify small molecule agonists of the NFkB signaling pathway (AID 1159509; active = well fitted curve in the direction sought with a large enough effect in the signal ratio in the repeat runs, not every such curve was filed as active; the % refers to the signal ratio; also: series mostly up to about 61 µM)
Summary of the method: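 Pathway activation was measured in ME-180 cells stably expressing beta-lactamase under NF-kB response element control. Substrate cleavage was read as the 460/530 nm emission shift after 5 hr compound incubation.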

[14] = qHTS assay to identify small molecule agonists of the NFkB signaling pathway - cell viability counter screen (AID 1159515; calls by dose curve; also: series mostly up to about 61 µM; nearly all actives have a fitted effect of over 55% in size)
Summary of the method: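 Counter screen run alongside the NFkB-bla agonist assay: ME-180 reporter cells exposed to compounds for 5 hr, then lysed with CellTiter-Glo in the same wells. Luminescence, read after 30 min, reflects viable cells.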

[15] = qHTS assay to identify small molecule agonists of the endoplasmic reticulum stress response signaling pathway (AID 1159516; active = well fitted activation curve with a large enough effect in the signal ratio in the repeat runs, not every such curve was filed as active; the % refers to the signal ratio)
Summary of the method: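 For this screen, HeLa cells stably carrying beta-lactamase under the ER stress response element received test compounds, positive controls or DMSO for 5 hr at 37 C; B/G FRET substrate was then added and dual-wavelength emission recorded.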

[16] = qHTS assay to identify small molecule agonists of the endoplasmic reticulum stress response signaling pathway - cell viability counter screen (AID 1159517; calls by dose curve)
Summary of the method: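 In parallel with the ESRE reporter read, cytotoxicity was scored by CellTiter-Glo luminescence (30 min, room temperature) on HeLa ESRE-bla cells dosed for 5 hr.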

[17] = qHTS assay to identify small molecule antagonists of the retinoid-related orphan receptor gamma (ROR-gamma) signaling pathway - cell viability counter screen (AID 1159520); also: nearly all actives have a fitted effect of over 50% in size; also: potency is read from the fitted curve at half-maximal effect
Summary of the method: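 Tet-on ROR gamma CHO cells were given compounds for 2 hr, then doxycycline hyclate at 1 uM final, and incubated 16 hr at 37 C. Viability was measured as ATP content by CellTiter-Glo luminescence.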

[18] = biological target: Nuclear receptor ROR-gamma (Homo sapiens) (UniProt P51449); assay: qHTS assay to identify small molecule antagonists of the retinoid-related orphan receptor gamma (ROR-gamma) signaling pathway (AID 1159521; also: nearly all actives have a fitted effect of over 50% in size; also: potency is read from the fitted curve at half-maximal effect)
Summary of the method: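 CHO cells expressing RORγ under a TET-on promoter, luciferase under RORE control. Dox 1 uM final, 16 h; compounds added 2 h prior. Luminescence decrease measured.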

[19] = qHTS assay to identify small molecule agonists of the AP-1 signaling pathway - cell viability counter screen (AID 1159525; calls by dose curve; also: nearly all actives have a fitted effect of over 55% in size; also: potency is read from the fitted curve at half-maximal effect)
Summary of the method: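 Same-well cytotoxicity counter screen of the Tox21 10K library in ME-180 cells. The readout is ATP-dependent luminescence after 5 h compound treatment. Data are normalised to DMSO and tetra n-octyl ammonium bromide controls.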

[20] = qHTS assay to identify small molecule agonists of the AP-1 signaling pathway (AID 1159526; calls by dose curve)

Chain of Vitamin D3 receptor (Homo sapiens) (P11473 whole entry, looked up): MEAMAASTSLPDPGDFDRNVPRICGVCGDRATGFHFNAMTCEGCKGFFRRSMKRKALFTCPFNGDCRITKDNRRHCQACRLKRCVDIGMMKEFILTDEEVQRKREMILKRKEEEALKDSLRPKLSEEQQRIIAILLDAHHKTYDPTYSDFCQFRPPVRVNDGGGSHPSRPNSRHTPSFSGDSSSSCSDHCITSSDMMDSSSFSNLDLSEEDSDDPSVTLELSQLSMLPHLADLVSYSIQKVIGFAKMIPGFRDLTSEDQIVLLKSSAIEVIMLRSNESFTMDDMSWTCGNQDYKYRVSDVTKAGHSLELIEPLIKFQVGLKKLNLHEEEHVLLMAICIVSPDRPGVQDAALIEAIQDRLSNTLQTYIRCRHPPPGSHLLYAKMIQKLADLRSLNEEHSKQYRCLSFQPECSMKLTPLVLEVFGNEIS
Chain of Bile acid receptor (Homo sapiens) (Q96RI1 whole entry, looked up): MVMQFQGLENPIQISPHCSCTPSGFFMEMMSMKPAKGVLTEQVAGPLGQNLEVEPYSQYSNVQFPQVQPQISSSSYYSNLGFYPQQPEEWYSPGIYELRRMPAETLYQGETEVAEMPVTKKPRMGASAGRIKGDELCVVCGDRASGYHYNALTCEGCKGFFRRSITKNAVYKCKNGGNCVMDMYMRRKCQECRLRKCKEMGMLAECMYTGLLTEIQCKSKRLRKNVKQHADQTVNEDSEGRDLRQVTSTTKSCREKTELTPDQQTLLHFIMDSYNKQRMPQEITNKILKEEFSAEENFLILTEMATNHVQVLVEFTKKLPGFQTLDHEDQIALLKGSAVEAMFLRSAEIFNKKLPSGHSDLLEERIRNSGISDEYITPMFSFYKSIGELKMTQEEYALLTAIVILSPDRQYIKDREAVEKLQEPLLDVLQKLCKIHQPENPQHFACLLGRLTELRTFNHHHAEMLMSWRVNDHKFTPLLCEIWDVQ
Chain of Peroxisome proliferator-activated receptor delta (Homo sapiens) (Q03181 whole entry, looked up): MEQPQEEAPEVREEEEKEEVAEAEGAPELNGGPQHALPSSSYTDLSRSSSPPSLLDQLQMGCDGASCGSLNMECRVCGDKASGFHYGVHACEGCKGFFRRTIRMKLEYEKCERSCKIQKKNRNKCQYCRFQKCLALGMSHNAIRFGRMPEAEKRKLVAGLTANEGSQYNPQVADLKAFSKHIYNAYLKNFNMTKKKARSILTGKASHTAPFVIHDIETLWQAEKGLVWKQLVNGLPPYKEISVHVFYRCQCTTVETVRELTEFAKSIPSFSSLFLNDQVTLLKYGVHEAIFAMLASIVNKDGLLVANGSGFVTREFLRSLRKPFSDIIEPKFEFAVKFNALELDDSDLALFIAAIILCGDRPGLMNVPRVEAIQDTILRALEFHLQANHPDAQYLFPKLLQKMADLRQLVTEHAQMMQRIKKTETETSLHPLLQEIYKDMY

SMILES	outcome [1]	outcome [2]	outcome [3]	Potency [4]	outcome [5]	Potency [6]	outcome [7]	Potency [8]	outcome [9]	outcome [10]	Potency [11]	outcome [12]	outcome [13]	outcome [14]	outcome [15]	outcome [16]	Potency [17]	Potency [18]	Potency [19]	outcome [20]
CCCCCCCCCCCCc1ccccc1	inactive	inactive	inactive	inactive	inactive	inactive	inactive	inactive	inactive	inactive	inactive	inactive	inactive	inactive	inactive	inactive	inactive	inactive	inactive	inactive
CC[C@H](C)C(=O)O[C@H]1C[C@@H](C)C=C2C=C[C@H](C)[C@H](CC[C@@H]3C[C@@H](O)CC(=O)O3)[C@H]21		inactive	inactive	inactive	inactive	62.5 µM (active) and inactive	inactive	62.5 µM (active) and inactive	inactive		inactive	inactive	inactive	inactive	inactive	inactive	27.7 µM (active)	982 nM (active) and 1.21 µM (active)	55.7 µM (active) and inactive	inactive
Fc1ccc(Br)cc1	inactive		inactive			inactive		inactive	inactive	inactive	inactive	inactive	inactive	inactive	inactive	inactive	inactive	inactive	inactive	inactive
CCCCCOC(C)=O	inactive	inactive	inactive	inactive	inactive	inactive	inactive	inactive	inactive	inactive	inactive and 49 µM (active)	inactive	inactive	inactive	inactive	inactive	inactive		inactive	inactive
CC(C)CC(=O)CC(C)C	inactive		inactive			inactive		inactive	inactive	inactive	inactive	inactive	inactive	inactive	inactive	inactive	inactive	inactive	inactive	inactive
OC[C@H]1O[C@@](CO)(O[C@H]2O[C@H](CO)[C@@H](O)[C@H](O)[C@H]2O)[C@@H](O)[C@@H]1O	inactive	inactive	inactive	inactive	inactive	inactive	inactive	inactive			inactive	inactive	inactive	inactive	inactive	inactive	inactive		inactive	inactive
COc1ccc(Cl)cc1C(=O)NCCc1ccc(S(=O)(=O)NC(=O)NC2CCCCC2)cc1	inactive	inactive	inactive	inactive	inactive	inactive	inactive	inactive			inactive	inactive	inactive	inactive	inactive	inactive	inactive		inactive	inactive
O=C1CCC(N2C(=O)c3ccccc3C2=O)C(=O)N1 (configuration not stated)	inactive	inactive	inactive	inactive		inactive		inactive			inactive		inactive	inactive	inactive	inactive	inactive		inactive	inactive
